# Screening results from PubChem.
# A selection: hits, their analogues and other compounds. The true share with any hit is near 17%.
# TDP1 cell noCPT = qHTS for Inhibitors of human tyrosyl-DNA phosphodiesterase 1 (TDP1): qHTS in cells in absence of CPT. DT40 Tdp1-/- hTDP1 cells, no CPT, ATP luminescence, 48 h. Potency, µM (doses to about 46.2 µM), hits mostly inhibitors. actives 15% (n = 420,000). AID 686978, 2013; also: nearly all actives have a fitted effect of over 55% in size
#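 Compound effects on proliferation are scored in DT40 Tdp1-/-;hTDP1 cells in the absence of CPT. ATP levels (CellTiter-Glo luminescence) are recorded after a ≥48 hr, 37 °C incubation.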
# ClpP mod = qHTS Assay for Activators of ClpP. ATP-dependent Clp protease proteolytic subunit (Bacillus subtilis (strain 168)), P80244. purified B. subtilis ClpP, FRET peptide cleavage, 20 min. Potency, µM (series often up to 57.5 µM). actives 1.9% (n = 340,000); active = well fitted falling curve with a large enough effect; inconclusive = small, poorly fitted or top-dose-only effect; inactive = no such curve, though single readings can be large or run the other way; also: the source files actives as falling curves though it sought activators and does not explain the sign; nearly all actives have a fitted effect of over 65% in size
#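 Buffer: 100 mM Tris/HCl pH8, 100 mM KCl, 0.05% low protease BSA, 2.5% glycerol, 0.01% Tween-20. ClpP 10 microg/mL final; 20 min RT; delta FRET normalized to ADEP and DMSO controls.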
# TDP1 cell CPT = DT40-hTDP1 cell growth loss with CPT | Potency, µM (series often up to 46.2 µM), actives largely listed as inhibitors | chicken DT40 Tdp1-/-;hTDP1 cells + 20 nM CPT, ATP luminescence, 48 h | actives 12% (n = 420,000) | AID 686979; also: nearly all actives have a fitted effect of over 55% in size
#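 Chicken DT40 Tdp1-/- cells stably complemented with human TDP1 were seeded at 400 cells/well in medium containing 20 nM camptothecin, exposed to pin-transferred compounds, and grown at 37 °C for at least 48 hr. Viability was read as ATP luminescence.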
# TDP1 inh = inhibitors of human tyrosyl-DNA phosphodiesterase TDP1; Q9NUW8; recombinant TDP1, AlphaScreen DNA substrate cleavage; Potency, µM (doses to about 130 µM), most hits filed as inhibitors; actives 0.28% (n = 350,000); also: nearly all actives have a fitted effect of over 40% in size
# Target sequence (Q9NUW8 whole entry, looked up): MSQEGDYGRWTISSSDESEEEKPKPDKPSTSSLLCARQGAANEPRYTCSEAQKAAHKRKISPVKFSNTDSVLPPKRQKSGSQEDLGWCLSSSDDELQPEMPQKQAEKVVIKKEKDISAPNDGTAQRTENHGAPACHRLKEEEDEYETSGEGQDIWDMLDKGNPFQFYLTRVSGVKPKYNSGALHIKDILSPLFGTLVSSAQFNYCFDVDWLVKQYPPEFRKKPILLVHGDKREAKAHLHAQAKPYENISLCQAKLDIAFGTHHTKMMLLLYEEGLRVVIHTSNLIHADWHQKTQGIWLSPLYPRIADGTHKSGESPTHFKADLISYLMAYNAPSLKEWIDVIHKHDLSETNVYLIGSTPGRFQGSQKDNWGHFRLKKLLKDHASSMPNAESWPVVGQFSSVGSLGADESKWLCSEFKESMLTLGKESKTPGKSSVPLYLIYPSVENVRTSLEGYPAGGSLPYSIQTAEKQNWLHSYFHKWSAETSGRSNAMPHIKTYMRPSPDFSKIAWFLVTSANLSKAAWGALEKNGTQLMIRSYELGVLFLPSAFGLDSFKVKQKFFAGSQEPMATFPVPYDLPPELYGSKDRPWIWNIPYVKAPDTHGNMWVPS
#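 E. coli-derived human Tdp1, 1 nM final. Cpd preinc 15 min RT; substrate 15 nM final, 5 min RT; AS bead mix 10 ug/ml final, 10 min RT. Signal loss = tyrosine-FITC cleavage. No-enzyme wells = max signal.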
# A number is an active result; 0 = inactive; ? = inconclusive; - = not tested or not shown; [ ] = dose if it differs, or a comment. Unless noted, calls follow the shape of the dose curve; as a rule, active = well fitted curve in the direction sought with a large enough effect; inconclusive = small, poorly fitted or top-dose-only effect, or another doubt; inactive = no such curve, though single readings can be large; an effect the other way counts as inactive or inconclusive.
SMILES,TDP1 cell noCPT,ClpP mod,TDP1 cell CPT,TDP1 inh
C=C1C(C(=O)Nc2ccccc2)C1C(=O)Nc1ccccc1 (configuration not stated),0,0,0,0
COc1cc(NC(=O)c2cc3nc(-c4ccc(C)cc4)cc(C(F)(F)F)n3n2)cc(OC)c1OC,7.3µM,0,?,0[12.3 µM]
CC1(Oc2ccc3ccccc3c2)CCN(Cc2ccc(OC(F)(F)F)cc2)C1 (configuration not stated),0,0,0,-
COc1ccc(CCNC(=O)c2cnn(-c3nccc(-c4ccco4)n3)c2C)cc1,0,-,0[9.04 µM],-
O=C(C[C@H]1C/C=C\C[C@@H](Cc2ccc(F)cc2)C(=O)OC[C@H]2CCCN2C1=O)N[C@H](CO)Cc1ccccc1,?,0,?,0
CCCC1=Nc2cc(C(=O)NCC(C)c3ccccc3)ccc2Sc2ccccc21 (configuration not stated),?,0,?,0
Fc1ccc(-n2ncc3c(NCCCn4ccnc4)ncnc32)cc1,?,0,?,0
CS(=O)(=O)N1Cc2ccccc2CC1C(=O)OCC(=O)NCCc1ccc(S(N)(=O)=O)cc1 (configuration not stated),0,0,0,0
CCN(CC)S(=O)(=O)c1cc(C(=O)O)ccc1OC,0,-,0,0
NC(=O)C1CC(=O)N(c2ccc(OCc3ccc(Cl)c(Cl)c3)cc2)C1 (configuration not stated),?,0,23µM,-
Cn1c(SCC(=O)N2CCc3ccccc3C2)nnc1-c1ccncc1,0,0,0,0
C/C=C(/C(=C/C)c1ccc(O)cc1)c1ccc(O)cc1,?,0,?,0
O=C1CC(N2CCN(Cc3ccc4c(c3)OCO4)CC2)C(=O)N1CCc1ccccc1 (configuration not stated),?,0,13µM,0
CN1C(=O)c2cccc3c(S(=O)(=O)NCCc4ccccc4)ccc1c23,21µM,-,?,0
COc1cccc(NC(=O)N(Cc2c[nH]c3ccccc23)C2CCCCC2)c1,18µM,0,8.2µM,0
CCOC(=O)C1CCCN(C(=O)Cn2c(=O)cc(C)c3c(C)nn(C)c32)C1 (configuration not stated),?,0,?,0
CC(=O)Nc1cccc(-c2csc(C(C)(O)c3ccc(F)c(F)c3)n2)c1 (configuration not stated),?,0,?,-
Cc1ccccc1NC(=O)CSc1nc2nccnc2c(=O)n1CCc1c[nH]c2ccccc12,11.6µM,0,23.1µM,0
Cc1cccc(Nc2nnc(SCC(=O)Nc3cccc(S(=O)(=O)N4CCCCC4)c3)s2)c1,23µM,0,23µM,0
COc1ccc(N/C(C)=C/C(=O)c2ccccc2)cc1,0,0,0,0
CCn1nc(C)c(NC(=O)/C=C/c2cnn(C)c2C)c1C,0,0,0,0
COCCN1CCN(Cc2ccc(C(=O)NC(C)C)cc2)C(=O)C1=O,0,0,0,0
O=C(Nc1ccc2oc(-c3cccc4c(Br)cccc34)nc2c1)c1ccc(F)cc1,10µM,0,?,0[12.3 µM]
Cc1cccc(-c2nc(=S)c3c(o2)CCCC3)c1,?,0,?,0
Cc1cccc(N2CC(O)(c3cccs3)[N+]3=C2CCCC3)c1C (configuration not stated),20.6µM,-,?,0
SMILES,TDP1 cell noCPT,ClpP mod,TDP1 cell CPT,TDP1 inh
N[C@@H](CCCC(=O)O)C(=O)O,-,-,-,0
Cc1oc2ccc(O)c(CN(C)Cc3ccccc3)c2c1C(=O)Nc1cccc(Cl)c1C,6.5µM,?,6.5µM,0
COc1cccc(NC(=O)c2oc3ccccc3c2NC(=O)c2ccc3c(c2)OCO3)c1,?,?,14µM,0
O=S(=O)(Nc1cc(Cl)cc(Cl)c1)N1CCOCC1,0,0,0,0
CCC1CN(C(=O)N2CCC(C(=O)N3CCN(c4ccc(F)cc4)CC3)CC2)c2ccccc2O1 (configuration not stated),21µM,0,13µM,0
COc1cccc(NC(=O)CN(C)C(=O)c2cc(-c3cccc(Br)c3)nc3ccccc23)c1,16µM,0,?,-
CCOC(=O)c1c(NC(=S)Nc2ccccc2)sc2c1CCCCC2,0,0,0,0
O=C(O)Cn1nnc(-c2ccc(OCc3ccccc3)cc2)n1,0,0,0,-
COCCN(C(=O)CCc1ccccc1OC)c1nnc(-c2cccnc2)s1,?,0,?,0
CCCCCCCC/C=C\CCCCCCCC(=O)NCCc1ccc(O)c(O)c1,2.9µM,0,1µM,0
CC(C)n1nc(C(=O)Nc2cccc(S(=O)(=O)N3CCCCC3)c2)c2ccccc2c1=O,0,0,13µM,0
O=C(c1cc2ccccc2[nH]1)N(Cc1cccnc1)CC1CCCN(C2CCCCC2)C1 (configuration not stated),?,0,?,0
O=[N+]([O-])c1ccc(CN2CCN(c3ncccn3)CC2)cc1,0,0,0,-
Cc1cccc(-n2ncc3c(N4CCCc5ccccc54)ncnc32)c1,?,31.6µM,?,0
CC1CCC(NC(=O)CCS(=O)(=O)c2ccc3c(c2)NC(=O)CS3)CC1 (configuration not stated),0,0,0,0
COc1cc(C)c(C)cc1S(=O)(=O)Nc1cccc(-c2ccc(N3CCOCC3)nn2)c1,16µM,0,?,0
Cc1c(Cc2ccc3c(c2)OCO3)sc(NC(=O)C2CC2)c1C(N)=O,10µM,-,10µM,-
Nc1nc(-c2ccccn2)nc(N)c1Cc1c(F)cccc1Cl,1.46µM,-,1.84µM,0
Cc1ccc(C(=O)O)cc1NC(=O)Nc1cccc2ccccc12,0,0,0,0
CC(C)(C)c1nnc(NC(=O)C2CCN(C(=O)c3ccccc3)CC2)s1,?,0,14µM,-
CCCCCCn1c(=O)n2n(c1=O)[C@@H]1CN(S(=O)(=O)c3ccc(C)cc3)C[C@]1(O)[C@@H](OC(=O)Nc1c(C)noc1C)C2,29.1µM,0,?,-
CN=C1c2cc3cc(OC)ccc3n2CCN1Cc1ccccc1,2.9µM,0,3.3µM,0
Cc1ccc(Nc2nc(-c3sc(NC(=O)c4ccco4)nc3C)cs2)cc1,13µM,0,?,0
CC(C)(C)C(O)(CC#CCN1CCCC1)c1ccccc1 (configuration not stated),?,-,0,0
CNc1oc(-c2cccc3ccccc23)nc1C#N,0,15.8µM,0,0
SMILES,TDP1 cell noCPT,ClpP mod,TDP1 cell CPT,TDP1 inh
COc1ccc(C)cc1NC(=O)N(C(C)C)C1CCN(C(C)=O)CC1,0,0,0,0
O=C(c1ccc2c(c1)N(Cc1ccccc1F)C(=O)c1ccccc1S2(=O)=O)N1CCCC1,23µM,0,?,0
CC(C)C[C@@H](CC(=O)N[C@@H](CCCN)CC(=O)N[C@@H]1CCCC[C@H]1C(=O)N[C@H](CC(=O)N[C@@H](CCC(=O)O)CC(=O)O)Cc1c[nH]c2ccccc12)NC(=O)[C@@H]1CNCC[C@H]1N,-,-,-,0
CCOc1ncccc1C(=O)Nc1cc(S(=O)(=O)N2CCCCC2)ccc1Cl,0,32µM,0,0
CCCCc1nc2ccccc2c(=O)n1NC(=O)c1c(O)c2ccccc2n(C)c1=O,3.7µM,-,4.1µM,0
C=CCNC(=S)Nc1ccc2cn[nH]c2c1,0,-,?,0
O=c1c2c3c(sc2n(CCN2CCCC2)c(=O)n1Cc1ccco1)CCCCC3,11.6µM,0,8.2µM,0
